Measured values published in the antibiotic and cytotoxicity screens of Wong et al. (2023).
The campaign covered roughly 39,000 compounds. About 3,300 (8.5%) were called active. The entries come from a sample that favours actives as a whole.

system: HepG2; experiment: cytotoxicity call (relative viability < 0.9); conditions: 10 µM

Structure (SMILES) | cytotoxicity call
C[C@@H]1CN([C@@H](C)CO)C(=O)c2cc(NC(=O)Nc3ccc(C(F)(F)F)cc3)ccc2O[C@H]1CN(C)Cc1ccc2c(c1)OCO2 | active
Cn1c(=O)n2n(c1=O)[C@H](C1CC1)C=C1CN3[C@@H]([C@H](Cc4ccccc4)OC(=O)[C@@H]3Cc3ccc(N=[N+]=[N-])cc3)[C@@H]12 | inactive
C[C@@H]1CCCCO[C@@H](CN(C)C(=O)CCC(F)(F)F)[C@@H](C)CN([C@H](C)CO)C(=O)c2cc(NC(=O)Nc3ccc(F)cc3)ccc2O1 | inactive
C[n+]1cc2c3c(ccc2c2ccc4cc5c(cc4c21)OCO5)OCO3.[Cl-] | active
C[C@@H]1CN([C@H](C)CO)C(=O)c2c(c3ccccc3n2C)-c2ccccc2CO[C@@H]1CN(C)C(=O)Nc1cccc(C(F)(F)F)c1 | active
COc1ccc(S(=O)(=O)N(C)C[C@H]2Oc3ccc(NS(=O)(=O)c4cccs4)cc3C(=O)N([C@@H](C)CO)C[C@@H]2C)cc1 | inactive
C=CCNC(=O)C(=O)NC[C@H]1OCCCN1S(=O)(=O)c1ccccc1 | inactive
C[C@@H]1CCCCO[C@@H](CN(C)C(=O)Nc2cccc3ccccc23)[C@@H](C)CN([C@@H](C)CO)C(=O)c2cc(NC(=O)Nc3ccc(C(F)(F)F)cc3)ccc2O1 | inactive
CCS(=O)(=O)NCC[C@@H]1CC[C@@H](NS(=O)(=O)c2ccccc2C)[C@H](CO)O1 | inactive
C[C@@H]1CN([C@H](C)CO)C(=O)c2cc(NS(=O)(=O)c3ccc(Cl)cc3)ccc2O[C@@H](C)CCCCO[C@@H]1CN(C)S(=O)(=O)c1ccc(Cl)cc1 | inactive
COCCCN1C(=O)[C@@]2(Cc3ccccc31)c1ccccc1C(=O)N(C1CCCCC1)[C@H]2c1ccc(CO)cc1 | inactive
O=C(C[C@@H]1CC[C@@H](NC(=O)C2CC2)[C@@H](CO)O1)NCCCN1CCOCC1 | inactive
C[C@@H]1CCCCO[C@@H](CN(C)S(=O)(=O)c2ccc(Cl)cc2)[C@@H](C)CN([C@@H](C)CO)C(=O)c2cc(NC(=O)C3CCCCC3)ccc2O1 | inactive
Cc1ccc(S(=O)(=O)Nc2ccc3c(c2)C(=O)N([C@@H](C)CO)C[C@@H](C)[C@H](CN(C)C(=O)Nc2ccc4c(c2)OCO4)OCCCC[C@@H](C)O3)cc1 | inactive
C[C@@H]1CCCCO[C@@H](CN(C)C(=O)NC2CCCCC2)[C@H](C)CN([C@H](C)CO)C(=O)c2cc(NC(=O)C3CCCCC3)ccc2O1 | inactive
CN(CC(=O)Nc1cccc(S(=O)(=O)N2CCOCC2)c1)CC(=O)Nc1ccc(Cl)c(C(F)(F)F)c1 | inactive

Structure (SMILES) | cytotoxicity call
C[C@@H]1CN([C@@H](C)CO)C(=O)c2cc(NS(=O)(=O)c3cccs3)ccc2O[C@@H](C)CCCCO[C@H]1CN(C)Cc1ccccc1 | active
C[C@@H]1CN([C@H](C)CO)C(=O)Cc2cc(NC(=O)C3CCCCC3)ccc2O[C@H]1CN(C)Cc1ccc(Cl)c(Cl)c1 | inactive
COc1ccc(S(=O)(=O)N(C)C[C@H]2OCCCC[C@@H](C)Oc3ccc(NC(=O)c4ccccc4)cc3C(=O)N([C@@H](C)CO)C[C@@H]2C)cc1 | inactive
C[C@@H]1CCCCO[C@@H](CN(C)Cc2ccc(C(F)(F)F)cc2)[C@H](C)CN([C@@H](C)CO)C(=O)c2cc(NC(=O)Nc3ccc4c(c3)OCO4)ccc2O1 | active
CSCc1nc(=O)cc(C(=O)O)[nH]1 | inactive
CCN(CC)CCOc1ccc2c(c1)C(=O)c1cc(OCCN(CC)CC)ccc1-2 | active
COc1ccc(NC(=O)N(C)C[C@H]2Oc3c(NC(=O)C4CCOCC4)cccc3C(=O)N([C@@H](C)CO)C[C@@H]2C)cc1 | inactive
Cc1noc(C)c1S(=O)(=O)Nc1ccc2c(c1)C(=O)N([C@H](C)CO)C[C@@H](C)[C@@H](CN(C)Cc1ccccc1)O2 | inactive
C[C@H]1CN([C@@H](C)CO)C(=O)c2cc(NS(=O)(=O)c3ccc(F)cc3)ccc2O[C@H]1CN(C)Cc1ccc(-c2ccccc2)cc1 | inactive
CCN1CCN(Cc2ccc(C(=O)Nc3ccc(C)c(Oc4ccc5c(c4)CC(=O)N5)c3)cc2C(F)(F)F)CC1 | active
C[C@H](CO)N1C[C@H](C)[C@@H](CN(C)C(=O)c2ccncc2)Oc2ncc(C#CC3CCCCC3)cc2C1=O | inactive
O=C(O)c1ccc(O)c(O)c1 | inactive
COc1ccc(cc1)S(=O)(=O)N1CC[C@]2(CC1)CN([C@H](CO)c1c2c2ccc(cc2n1C)OC)C(=O)CN(C)C | active
CC[n+]1oc(-c2ccccc2)cc1C | active
C[C@@H]1CCCCO[C@@H](CN(C)CC2CCCCC2)[C@H](C)CN([C@@H](C)CO)C(=O)c2cc(NC(=O)Nc3ccc4c(c3)OCO4)ccc2O1 | inactive
C[C@@H]1CN([C@@H](C)CO)C(=O)c2cc(NC(=O)NC3CCCCC3)ccc2O[C@@H]1CN(C)Cc1ccc(Oc2ccccc2)cc1 | active
